These results are taken from PubChem BioAssay AID1259341 (Broad Institute, 2017).

Active and inactive are the calls of the source.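 Rule for the calls: active = activity change under -35% in any replicate well, with more than 20 beads read in that well; inactive = the rest.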

Sequence of Caspase recruitment domain-containing protein 9 (Homo sapiens) + E3 ubiquitin-protein ligase TRIM62 (Homo sapiens) (Q9BVG3 whole entry, looked up, the tested form may be a part): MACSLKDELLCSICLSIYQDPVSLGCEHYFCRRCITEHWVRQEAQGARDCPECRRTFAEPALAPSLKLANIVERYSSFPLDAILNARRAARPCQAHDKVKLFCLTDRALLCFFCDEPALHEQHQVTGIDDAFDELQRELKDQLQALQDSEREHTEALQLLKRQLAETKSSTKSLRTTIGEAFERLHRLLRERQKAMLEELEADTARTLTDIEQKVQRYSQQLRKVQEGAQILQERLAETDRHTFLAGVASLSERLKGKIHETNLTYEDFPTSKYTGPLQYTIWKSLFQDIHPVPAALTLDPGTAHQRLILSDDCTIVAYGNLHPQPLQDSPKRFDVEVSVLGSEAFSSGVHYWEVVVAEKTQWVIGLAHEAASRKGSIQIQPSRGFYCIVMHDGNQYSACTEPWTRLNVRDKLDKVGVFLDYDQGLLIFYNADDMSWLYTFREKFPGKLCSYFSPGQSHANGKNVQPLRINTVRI
Sequence of Caspase recruitment domain-containing protein 9 (Homo sapiens) + E3 ubiquitin-protein ligase TRIM62 (Homo sapiens) (Q9H257 whole entry, looked up, the tested form may be a part): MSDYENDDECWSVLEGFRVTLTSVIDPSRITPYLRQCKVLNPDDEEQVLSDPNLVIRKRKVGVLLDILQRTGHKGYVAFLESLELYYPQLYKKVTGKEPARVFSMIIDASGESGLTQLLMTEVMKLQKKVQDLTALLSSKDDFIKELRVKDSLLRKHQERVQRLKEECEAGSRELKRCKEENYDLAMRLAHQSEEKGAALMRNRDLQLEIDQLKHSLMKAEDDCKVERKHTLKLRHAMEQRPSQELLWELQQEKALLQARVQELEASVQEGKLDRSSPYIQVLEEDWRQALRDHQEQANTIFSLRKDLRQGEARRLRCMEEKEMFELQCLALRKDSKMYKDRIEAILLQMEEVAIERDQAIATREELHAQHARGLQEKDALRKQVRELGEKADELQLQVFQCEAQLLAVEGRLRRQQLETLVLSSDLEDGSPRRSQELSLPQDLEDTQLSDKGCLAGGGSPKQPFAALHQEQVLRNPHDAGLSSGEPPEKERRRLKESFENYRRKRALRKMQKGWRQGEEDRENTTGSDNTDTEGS

This experiment addresses Caspase recruitment domain-containing protein 9 (Homo sapiens) + E3 ubiquitin-protein ligase TRIM62 (Homo sapiens) (UniProt Q9H257+Q9BVG3). Description: disruptors of CARD9-TRIM62 binding, primary screen, cell lysate, HEK293FT lysates, Luminex bead ELISA (AID 1259341).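 Note: PE anti-Flag signal of Flag-CARD9 captured by myc-TRIM62 beads.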 The note with it: PE fluorescence, active compounds read low, concentration not given here.
For `O=C(O)CCc1ccc(-c2cccs2)n1NC(=O)c1ccco1`, the activity change, negative = inhibition was 1.63% (inactive). `COc1ccc(N2Cc3cccc(C(=O)NC(C)CCc4ccco4)c3C2=O)cc1` (centres undefined): the activity change, negative = inhibition is 0.962% (inactive). Regarding `NC(=O)C1(N2CCCCC2)CCN(c2ccc(NC(=O)c3cccc(Cl)c3)cc2C(=O)O)CC1`, the activity change, negative = inhibition was -49% (active). On to `COc1ccc(S(=O)(=O)Nc2ccc3c(c2)C(=O)N([C@H](C)CO)C[C@H](C)[C@@H](CN(C)CC2CCCCC2)OCCCC[C@H](C)O3)cc1`, for which the activity change, negative = inhibition was 5.92% (inactive).

In the case of `COc1ccc2nc(-c3ccco3)c(-c3ccco3)nc2c1`, the activity change, negative = inhibition is -3.64% (inactive).

Take `O=C(NCC1CCCO1)c1cc(-c2ccco2)nc2ccccc12` (centres undefined): the activity change, negative = inhibition was -3.93% (inactive). In the case of `N#Cc1c2c(c(NCc3ccco3)n3c1nc1ccccc13)CCC2`, the activity change, negative = inhibition was 5.44% (inactive). Regarding `COc1ccc(S(=O)(=O)c2ccccc2)cc1NS(=O)(=O)c1cccc(C(=O)O)c1`, the activity change, negative = inhibition is -0.344% (inactive). To `Cc1noc(C)c1S(=O)(=O)Nc1ccc2c(c1)C(=O)N([C@H](C)CO)C[C@H](C)[C@@H](CN(C)C(=O)C1CCCCC1)OCCCC[C@H](C)O2` belongs 7.66% (inactive); to `O=C(NCc1ccco1)C1CCCN(S(=O)(=O)c2cccc3nonc23)C1` (centres undefined), 0.63% (inactive); to `O=C(Nc1ccc2c(c1)nc1n2CCN(C2CCCCC2)C1)c1ccco1`, -2.69% (inactive).

Consider `O=C1C=C(c2ccccc2)Nc2ccccc2N1`, for which the activity change, negative = inhibition was 2.64% (inactive). In the case of `O=C1c2ccccc2S(=O)(=O)N1Cc1cccc(S(=O)(=O)N2CCOCC2)c1` it was 5.11% (inactive); in that of `O=C(NCc1ccco1)c1ccc(S(=O)(=O)N2CCOCC2)cc1`, 19.9% (inactive). To `O=C(Nc1ccc2oc(-c3ccncc3)nc2c1)c1ccc2c(c1)OCO2` belongs -8.29% (inactive). To `O=C(O)C(c1ccccc1)C(c1ccccc1)c1ccccc1` (centres undefined) belongs 6.86% (inactive); to `Cc1nc2ccccc2nc1CSCc1ccco1`, 1.2% (inactive).

Consider `O=C(O)COc1ccc(-n2cccc2)cc1`, for which the activity change, negative = inhibition was -1.45% (inactive). As for `CCN(CCNC(=O)C1CCN(S(=O)(=O)c2c(C)noc2C)CC1)c1ccccc1`, the activity change, negative = inhibition is -0.84% (inactive).
